Assay outcomes from PubChem BioAssay.
Compounds with a hit are over-represented: about 5% of the library has one in this group of screens.
TSHR agonist – qHTS Assay for Agonists of the Thyroid Stimulating Hormone Receptor | HEK293-CNG-TSHR cells (CNG channel as cAMP sensor), membrane potential dye, cAMP | Potency, µM (series often up to 57.1 µM), for inactives: at the top dose activation, most hits filed as activators | 0.48% of 73,000 active | AID 926, 2007; active means well fitted activation curve with a large enough effect in the main read-out, with a control signal flat, not every such curve was filed as active; inconclusive means small, poorly fitted or top-dose-only effect, or a change in a side signal; inactive means no such curve, though single readings can be large or run the other way; % of control where 0% means no effect;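 further: the control signal comes from parental cells without the receptor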
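HEK 293 cells stably expressing TSHR and a modified CNG channel, with CNG-only parental cells as counterscreen, were preloaded 60 min at room temperature with membrane potential dye containing 100 uM RO 20-1724. Compound exposure was 30 min, and depolarization was read as fluorescence at 590 nm.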
CRE Fsk mod – Cell signaling CRE-BLA (Fsk stim) | CHO CRE-bla reporter (cAMP response element driving beta-lactamase), forskolin EC10, beta-lactamase ratio | Potency, µM (top dose mostly 38.2 µM), without a hit: at the top dose activity change, negative = inhibition, hits mostly activators | 2.5% of 71,000 active; active means well fitted activation curve with a large enough effect in the signal ratio, with a control signal flat, not every such curve was filed as active; inconclusive means small, poorly fitted or top-dose-only effect, or effect the other way, or a change in a side signal; the % refers to the signal ratio; further: % of control where 0% means no effect
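CRE-bla CHO cells stimulated with EC10 NKH 477 (water-soluble forskolin) and compound titrations, 3 h at 37C; beta-lactamase read with CCF4 after 2 h at room temperature. Activity from 460/530 nm emission ratio, AC50 values for positive or negative modulation.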
HEK293 cAMP ctrl – qHTS Assay for Agonists of the Thyroid Stimulating Hormone Receptor: Activators of Intracellular cAMP Concentrations in Parental HEK 293; parental HEK293 CNG cAMP sensor, membrane potential fluorescence; Potency, µM (series often up to 57.1 µM), inactives show at the highest dose activation, actives largely listed as activators; 2.5% of 73,000 active; AID 938, 2007; further: % of control where 0% means no effect; nearly all actives have a fitted effect of over 55% in size
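Counterscreen for endogenous-receptor signalling: CNG-channel HEK 293 cells report cAMP rise by membrane depolarization. After 60 min dye equilibration with 100 uM RO 20-1724, compounds incubated 30 min before bottom-read fluorescence at 590 nm.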
USP2a inhib – qHTS Assay for Inhibitors of Ubiquitin-specific Protease USP2a. Ubiquitin carboxyl-terminal hydrolase 2 (Homo sapiens), O75604. USP2a enzymatic assay, qHTS inhibition. Potency, µM (top dose mostly 38.3 µM), without a hit: top-dose activity change, negative = inhibition, usual class: inhibitors. 0.1% of 60,000 active. AID 927, 2007; further: nearly all actives have a fitted effect of over 60% in size
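USP2 core (20nM final) preincubated 30 min RT with compound, then Ub-PLA2 20nM and NBD C6-HPC 20uM final added; buffer 20mM Tris-HCl pH 8.0, 2mM CaCl2. Fluorescence Ex 460/Em 535 read at 0 and 2.5 h; normalized to NEM.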
Casp7 inh – qHTS Assay for Allosteric/Competitive Inhibitors of Caspase-7. recombinant caspase-7, Ac-DEVD-AFC fluorescence rate. AID 889, 2007. Potency, µM (top dose mostly 57.5 µM), without a hit: at the highest dose activity change, negative = inhibition, hits mostly inhibitors. 0.02% of 75,000 active; active means well fitted inhibition curve with a large enough effect in the main read-out, with a control signal flat, not every such curve was filed as active; inconclusive means small, poorly fitted or top-dose-only effect, or a change in a side signal; further: % of control where 0% means no effect
Casp1 inh – qHTS Assay for Allosteric/Competitive Inhibitors of Caspase-1; P29466; Caspase-1 enzyme, Ac-WEHD-AFC fluorogenic rate; Potency, µM (series often up to 57.5 µM), for inactives: at the highest dose activity change, negative = inhibition, usual class: inhibitors; 0.03% of 75,000 active; AID 900, 2007;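 further: plate controls were vehicle for no effect and no substrate for full effect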
* marks the source's active call; other numbers are inactive results; ? = inconclusive; . = no result shown; [ ] = dose if it differs, or a comment. Unless noted, the call rests on the fitted dose curve; in most records, active means well fitted curve in the direction sought with a large enough effect; inconclusive means small, poorly fitted or top-dose-only effect, or another doubt; inactive means no such curve, though single readings can be large; an effect the other way counts as inactive or inconclusive. Potency means the concentration at half of the fitted maximal effect.

SMILES | TSHR agonist | CRE Fsk mod | HEK293 cAMP ctrl | USP2a inhib | Casp7 inh | Casp1 inh
O=C(N1CCN(c2ccccn2)CC1)N1c2ccccc2Sc2ccccc21 | . | 10µM* | 24% | 3% | -2% | -1%
CCOC(=O)CNC(=O)CSc1nc2cccnc2n1C1CCCCC1 | -3% | ? | 11% | . | 1% | -1%
O[C@@H](c1cc(-c2ccccc2)nc2c1ccc1ccccc12)[C@@H]1CCCCN1 | 10%[11.4 µM] | -17%[7.6 µM] | -2%[11.4 µM] | . | -3%[11.5 µM] | -1%[11.5 µM]
O=C1c2ccccc2C(=O)N1Cc1nc2ccccc2o1 | -10% | 3% | 4% | -5% | -5% | 0%
O=c1cc(O)cc(/C=C\c2ccc(O)c(O)c2)o1 | ? | -5% | ? | -4% | ? | -4%
CCOC(=O)c1c(NC(=O)c2ccco2)sc2c1CCCCC2 | 23% | 10µM* | 12% | ? | -26% | -13%
CCSc1nncn1/N=C/c1ccc(OC)c(OC)c1 | 20% | 10µM* | 2%[11.4 µM] | 8% | 2% | -3%
O=C1C=C(Nc2nc(C(=O)O)cc(=O)[nH]2)c2ccccc2C1=O | -2%[11.4 µM] | 6%[7.6 µM] | 2%[11.4 µM] | . | 2%[11.5 µM] | -8%[11.5 µM]
CCNc1ncc2nc(-c3cccs3)c(=O)n(CCC#N)c2n1 | -3% | ? | 15% | 379% | ? | .
Clc1ccc(Cn2ncc3c(N4CCCC4)ncnc32)cc1 | 5% | 10µM* | 0% | 9% | -1% | -1%
CCCCCn1c(N)c(C#N)c2nc3ccccc3nc21 | -10% | 10µM* | -2% | 19% | ? | .
CCNc1ncc2nc(-c3ccccc3)c(=O)n(CCc3ccccc3)c2n1 | 29% | ? | 21% | 92% | ? | .
C/C(CCN1CCCc2nc(C)c(C)cc21)=N\O[C@@H](C)c1cn([C@@H]2COC[C@@H]2O)nn1 | 10%[11.4 µM] | . | 2%[11.4 µM] | . | -10%[11.5 µM] | -5%[11.5 µM]
C=CCn1cnc2c(c1=O)c1nc3ccccc3nc1n2/N=C/c1cc(OC)c(OC)c(OC)c1 | -8% | 1.6µM* | -14% | 46% | -1% | 0%
CO[C@H]1COC(=O)C/C=C\[C@@H](C)COC(=O)[C@H]2CCCN2C(=O)C/C=C\[C@H]1C | -7%[11.4 µM] | . | 5%[11.4 µM] | . | 2%[11.5 µM] | -3%[11.5 µM]
COC(=O)c1ccccc1NC(=O)NCc1ccco1 | 9% | -6% | 5% | -7% | -2% | 0%
Cc1[nH]nc2nc(SCC(=O)NCC3CCCO3)n(-c3ccc(Br)cc3)c(=N)c12 (stereo unspecified) | 0% | 7.9µM* | -1% | 53% | -2% | 0%
O=c1c(-c2cccs2)nc2cnc(Oc3ccccc3)nc2n1Cc1cccs1 | 1% | ? | 18% | 203% | ? | .
COC(=O)C1=C(C)N(Cc2ccccc2)C2=C3C(=O)OCCC3[C@@](O)(C(=O)OC)C(=O)N2C1c1ccccc1 (stereo partly specified) | 5%[11.4 µM] | . | 0%[11.4 µM] | . | 0%[11.5 µM] | 0%[11.5 µM]
COc1cccc(C(=O)Nc2c(F)c(F)c(F)c(F)c2F)c1 | . | -1% | 18% | 2% | 1% | -1%
CCOC(=O)c1[nH]c2ccc(OC)cc2c1NC(=O)c1nonc1C | ? | 4µM* | ? | 7% | -2% | 1%
CC(C)NC[C@@H](O)c1ccc(O)c2ncccc12 | -1%[11.4 µM] | 10%[7.6 µM] | 13%[11.4 µM] | . | 0%[11.5 µM] | 0%[11.5 µM]
COc1ccc(OC)c(-c2nnc(NC(=O)C(C)Sc3nncn3C)s2)c1 (stereo unspecified) | ? | 13µM* | ? | . | 1% | -2%
COc1ccccc1-c1cc(C(F)(F)F)nc(N2CCOCC2)n1 | ? | 20% | 20µM* | -15% | -1% | 1%
COC(=O)c1sccc1NC(=O)c1cccnc1 | 8% | 13µM* | 8% | 23% | 1% | 0%
SMILES | TSHR agonist | CRE Fsk mod | HEK293 cAMP ctrl | USP2a inhib | Casp7 inh | Casp1 inh
COc1cc(-c2nnc3sc(-c4ccncc4)nn23)cc(OC)c1OC | 1%[11.4 µM] | 2µM* | -2% | 9% | 1% | -1%
O=C(O)CCCC[C@H]1CCSS1 | 10% | -11% | 15% | 4% | -1% | 1%
COC(=O)c1c(C(=O)OC)c2oc3ccccc3n2c1Cl | 14% | 13µM* | 23% | 11% | 0% | 1%
COc1cccc(-c2nnc(SCC(=O)OC(C)C)n2N)c1 | 13µM* | 5% | 11% | 3% | -1% | -2%
CC(=O)N1CCC2(CC1)CCN(C(c1ccccc1)c1ccccc1)CC2 | 9% | -7% | 27% | 13% | -2% | -1%
COC(=O)C/C=C/C(C)C(OCc1cccc(Br)c1)C(C)C(OC)C1CCCCC1 (stereo unspecified) | -5%[11.4 µM] | . | 6%[11.4 µM] | . | 2%[11.5 µM] | -1%[11.5 µM]
Cc1nn(-c2ccccc2)c2sc(C(=O)OCN3C(=O)c4ccccc4C3=O)cc12 | 4% | 1.6µM* | 10% | 4% | -1% | -1%
COCCn1c(=O)c(-c2ccc(OC)cc2)nc2cnc(N3CCOCC3)nc21 | . | 2.5µM* | 15% | 59% | ? | .
C=CCn1c(SCC(O)Cn2c3ccccc3c3ccccc32)nnc1-c1ccco1 (stereo unspecified) | ? | -9% | 25µM* | 122% | -8% | -7%
Cc1cc(C)n2nc(SCC(=O)Nc3c(C)nn(-c4ccccc4)c3C)nc2n1 | 1% | 13% | -2% | 4% | -2% | -1%
O=C(O)c1ccc2cc[nH]c2c1 | -10% | 0.2µM* | 0% | 4% | -1% | 0%
COc1cccc2c1C(=O)c1c(O)c3c(c(O)c1C2=O)C[C@](O)(C(=O)CO)C[C@H]3O[C@@H]1C[C@H](N)[C@H](O)[C@H](C)O1 | -1%[25.6 µM] | 8%[17.1 µM] | 0%[25.6 µM] | 22%[17.1 µM] | -1%[25.7 µM] | 0%[25.7 µM]
C[C@@H]1CC2(OC[C@]3(C)O[C@H]23)O[C@H]2C[C@@]3(C)[C@@H]4CC[C@H]5C(C)(C)C(O[C@@H]6OC[C@@H](O)[C@H](O)[C@H]6O)CC[C@@]56C[C@@]46CC[C@]3(C)[C@@H]12 (stereo partly specified) | 4% | -21% | -11% | . | -12% | -4%
COc1ccc(Cn2c(=O)sc3ccccc32)cc1 | 25% | 4% | 24% | -10% | -1%[0.00368 µM] | -3%
CCc1c2c(nc3cccc(OC)c13)OC(CC)C2 (stereo unspecified) | ? | -6% | 16µM* | . | 1% | -4%
CN(C)c1ccc(-c2cc(Nc3ccc(F)cc3)ncn2)cc1 | -12% | ? | -14% | 177% | -17% | -10%
COC(=O)[C@@]1(Cc2ccccc2)[C@H]2c3cc(C(=O)N4CCCC4)n(Cc4ccc(S(C)(=O)=O)cc4)c3C[C@H]2CN1C(=O)c1ccccc1 | ? | -27% | 7.9µM* | . | -9% | -6%
COc1ccc(C2C3=C(CC(c4ccco4)CC3=O)Nc3ccccc3N2C(C)=O)cc1 (stereo unspecified) | 4% | 1% | 7% | 27% | 0% | 0%
COc1ccc(C)cc1NC(=O)c1cc2ccccc2o1 | ? | ? | 20µM* | -9% | -2% | -4%
NC1(C(=O)NC2(C(=O)O)CCCC2)CCCC1 | 1%[11.4 µM] | 2%[7.6 µM] | 3%[11.4 µM] | . | -1%[11.5 µM] | -2%[11.5 µM]
CCOC(=O)CSc1nc2ccccc2n1CC(=O)N(C(C)C)C(C)C | 14% | -6% | 18% | 5% | -1% | 2%
